The text below walks through data of PubChem BioAssay (EPA / NIEHS).

Holding throughout (conditions): mRNA level, 48 h; actives raise or lower the signal
Read-out in assay [1]: Early growth response protein 1 (EGR1) transcription factor, EGR1 (gene 1958)
Kind of assay: LTEA_HepaRG_EGR1: Life Technologies and Expression Analysis (LTEA) Assay for Early growth response protein 1 (EGR1) transcription factor using HepaRG (AID 2283490). In short, it runs like this: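 Differentiated HepaRG cells in serum-free induction medium exposed 48 hours, duplicate, to 8 half-log concentrations up to 100 uM in 0.5% DMSO. EGR1 mRNA measured by TaqMan qRT-PCR, normalized to ACTB, GAPDH, POLR2A; bidirectional fit versus DMSO.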

Read-out in assay [2]: Fatty Acid-Binding Protein 1 (FABP1), FABP1 (gene 2168)
The assay is described as follows: LTEA_HepaRG_FABP1: Life Technologies and Expression Analysis (LTEA) Assay for Fatty Acid-Binding Protein 1 (FABP1) using HepaRG (AID 2283494). In short, it runs like this:
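Differentiated human HepaRG cells exposed 48 h in serum-free induction medium to eight half-log concentrations up to 100 uM (0.5% DMSO), duplicate. FABP1 mRNA by qRT-PCR, normalised to ACTB, GAPDH, POLR2A; bidirectional fitting against DMSO.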

Read-out in assay [3]: Glutamate-cysteine ligase catalytic (GCLC), GCLC (gene 2729)
The assay is described as follows: LTEA_HepaRG_GCLC: Life Technologies and Expression Analysis (LTEA) Assay for Glutamate-cysteine ligase catalytic (GCLC) using HepaRG (AID 2283498). In short, it runs like this: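 Differentiated HepaRG cells exposed 48 h in serum-free induction medium, eight-point half-log series topping at 100 uM in 0.5% DMSO, duplicates. GCLC mRNA by qRT-PCR normalized to ACTB, GAPDH and POLR2A, fitted bidirectionally versus DMSO.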

Read-out in assay [4]: growth arrest and DNA damage 45 (GADD45G), GADD45G (gene 10912)
The assay is described as follows: LTEA_HepaRG_GADD45G: Life Technologies and Expression Analysis (LTEA) Assay for growth arrest and DNA damage 45 (GADD45G) using HepaRG (AID 2283499). In short, it runs like this: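 GADD45G transcript level by qRT-PCR (housekeeping-normalized: ACTB, GAPDH, POLR2A) after 48 h chemical treatment of a single HepaRG lot in serum-free induction medium; eight-point half-log series up to 100 uM in 0.5% DMSO, duplicates, up- or down-regulation scored.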

Read-out in assay [5]: Cytochrome P450 3A7 (Homo sapiens) (UniProt P24462)
The assay is described as follows: LTEA_HepaRG_CYP3A7: Life Technologies and Expression Analysis (LTEA) Assay for CYP3A7 using HepaRG (AID 2283492). In outline:
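CYP3A7 transcript measured by qRT-PCR (ACTB, GAPDH, POLR2A normalization) after 48 h chemical exposure of HepaRG cells in duplicate. Eight half-log concentrations, maximum 100 uM, 0.5% DMSO vehicle; bidirectional curve fitting against DMSO baseline.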

Read-out in assay [6]: Cytochrome P450 4A22 (Homo sapiens) (UniProt Q5TCH4)
The assay is described as follows: LTEA_HepaRG_CYP4A22: Life Technologies and Expression Analysis (LTEA) Assay for Cytochrome P450 4A22 (CYP4A22) using HepaRG (AID 2283495). In short, it runs like this: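 Gene expression measured by qRT-PCR against three housekeeping genes (ACTB, GAPDH, POLR2A), with gain or loss fitted relative to 0.5% DMSO vehicle. HepaRG cultures received 48 h chemical treatment, top concentration 100 uM, half-log steps, duplicate wells.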

Read-out in assay [7]: Cytochrome P450 7A1 (Homo sapiens) (UniProt P22680)
The assay is described as follows: LTEA_HepaRG_CYP7A1: Life Technologies and Expression Analysis (LTEA) Assay for Cytochrome P450 7A1 (CYP7A1) using HepaRG (AID 2283496). In short, it runs like this:
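Gene expression endpoint in human HepaRG liver cells treated for 48 h with test chemicals (up to 100 uM, 0.5% DMSO). Values come from bidirectional concentration-response fitting versus DMSO.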

Read-out in assay [8]: Glutamate-cysteine ligase regulatory (GCLM), GCLM (gene 2730)
Kind of assay: LTEA_HepaRG_GCLM: Life Technologies and Expression Analysis (LTEA) Assay for Glutamate-cysteine ligase regulatory (GCLM) using HepaRG (AID 2283500). In outline: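 Differentiated human HepaRG cells exposed 48 h in serum-free induction medium to 8-point half-log concentrations (top 100 uM, 0.5% DMSO), in duplicate. GCLM mRNA quantified by qRT-PCR, normalized to ACTB, GAPDH, POLR2A; bidirectional fitting versus DMSO.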

As a reminder, the AC50 is the concentration giving half of the maximal activity seen.

Calls of active or inactive are those of the source. Rule for the calls: active = hit-call score of the fitted dose curve at least 0.9, where 1 is the maximum; inactive = score below 0.9.

Chain of Cytochrome P450 3A7 (Homo sapiens) (P24462 whole entry, looked up): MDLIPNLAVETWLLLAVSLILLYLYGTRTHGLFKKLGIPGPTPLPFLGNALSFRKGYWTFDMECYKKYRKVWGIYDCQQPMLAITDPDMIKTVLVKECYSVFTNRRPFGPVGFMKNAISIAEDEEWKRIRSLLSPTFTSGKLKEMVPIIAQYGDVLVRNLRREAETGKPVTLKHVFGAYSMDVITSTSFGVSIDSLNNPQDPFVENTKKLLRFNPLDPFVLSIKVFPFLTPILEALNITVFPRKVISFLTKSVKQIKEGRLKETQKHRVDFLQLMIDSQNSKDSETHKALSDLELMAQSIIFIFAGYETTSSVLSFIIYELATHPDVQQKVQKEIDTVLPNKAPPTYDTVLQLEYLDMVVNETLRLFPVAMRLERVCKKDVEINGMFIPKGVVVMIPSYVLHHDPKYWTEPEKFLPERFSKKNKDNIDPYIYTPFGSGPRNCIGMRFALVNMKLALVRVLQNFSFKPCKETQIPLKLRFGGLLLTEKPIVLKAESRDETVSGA

As for `CC(C)(C)c1ccc(O)cc1`, the outcome in assay [1], in assay [2], in assay [3] and in assay [4] was inactive.
With `c1nc[nH]n1`, in assay [1], the AC50 was 0.109 µM (active). Further, the outcome in assay [5], in assay [2], in assay [6], in assay [7], in assay [3] and in assay [4] was inactive.
Take `Nc1ccc(Cl)cc1`: the molecule was classed as inactive in assay [1], in assay [5], in assay [2], in assay [6], in assay [7] and in assay [3]. In addition, the molecule was called inactive in assay [4].
Take `Nc1cc2c3c(c1)C(c1ccccc1)=N[C@@H](NC(=O)c1cccnc1)C(=O)N3CC2`: the call in assay [1], in assay [7], in assay [3] and in assay [4] was inactive. Moreover, the AC50 is 5.11 µM (active) in assay [5], 50 µM (active) in assay [2] and 10.9 µM (active) in assay [6].
For `CCOP(=S)(OCC)SCSCC`, the call in assay [1], in assay [5], in assay [2], in assay [6], in assay [7] and in assay [3] was inactive. The molecule was called inactive in assay [4].
As to `Cc1ccc([N+](=O)[O-])cc1C`, the molecule was classed as inactive in assay [1], in assay [5], in assay [2], in assay [6], in assay [7] and in assay [3]. In addition, in assay [4], the molecule was classed as inactive.
For the molecule `CCC1(c2ccccc2)C(=O)N=C(O)NC1=O` (stereo not given), the molecule was called inactive in assay [1], in assay [2], in assay [6], in assay [7], in assay [3] and in assay [4]. In assay [5], the AC50 was 41.3 µM (active).
On to `Cc1ccc(N)cc1N`, for which the molecule was classed as inactive in assay [1], in assay [5], in assay [2], in assay [6], in assay [3] and in assay [4]. Besides, the AC50 in assay [7] was 18 µM (active).
Regarding `ClC(Cl)(Cl)c1ccccc1`, the outcome in assay [1], in assay [5], in assay [2], in assay [6], in assay [7] and in assay [3] was inactive. In addition, the result in assay [4] was inactive.
`COCCOCCO`: the molecule was classed as inactive in assay [1], in assay [2], in assay [6], in assay [7], in assay [3] and in assay [4].
For `CSC(C)(C)C=NO`, the molecule was classed as inactive in assay [1], in assay [5], in assay [2], in assay [6], in assay [7] and in assay [3]. Also, in assay [4], the call was inactive.
As for `ClC1=C(Cl)C2(Cl)C3C(Cl)C(Cl)CC3C1(Cl)C2(Cl)Cl` (stereo not given), the outcome in assay [1], in assay [5], in assay [3] and in assay [4] was inactive. The concentration at half-maximal activity (AC50) in assay [2] is 12.5 µM (active); in assay [6], 26.2 µM (active); in assay [7] it was 10.4 µM (active).
Consider `CCCCCCCc1ccc(O)cc1`, for which the result in assay [1], in assay [5], in assay [2], in assay [6], in assay [7] and in assay [3] was inactive. Moreover, the result in assay [4] and in assay [8] was inactive.
As for `[N-]=[N+]=[N-]`, the molecule was called inactive in assay [1], in assay [5], in assay [7] and in assay [3]. In addition, the AC50 in assay [2] was 77.6 µM (active); in assay [6], 50 µM (active); in assay [4] it was 78.1 µM (active); in assay [8] it was 95 µM (active).
On to `CCOS(=O)(=O)OCC`, for which the outcome in assay [1], in assay [5], in assay [2], in assay [6], in assay [7] and in assay [3] was inactive. Besides, the outcome in assay [4] was inactive.
`O=C(O)C1C(C(=O)O)C2(Cl)C(Cl)=C(Cl)C1(Cl)C2(Cl)Cl` (stereo not given): the result in assay [1], in assay [5], in assay [2], in assay [6], in assay [7] and in assay [4] was inactive. In assay [3], the half-maximal activity concentration (AC50) is 50 µM (active).
For the molecule `CN(C)C(=O)Cl`, the result in assay [1], in assay [5], in assay [2], in assay [6], in assay [7] and in assay [3] was inactive. Further, in assay [4], the molecule was called inactive.
For `O=[N+]([O-])c1ccccc1`, the call in assay [1], in assay [5], in assay [2], in assay [3], in assay [4] and in assay [8] was inactive.
As for `CCC(C)(C)c1ccc(O)cc1`, the call in assay [1], in assay [5], in assay [2], in assay [6], in assay [7] and in assay [3] was inactive. Besides, the result in assay [4] was inactive.
For `CCOP(=S)(Oc1ccc([N+](=O)[O-])cc1)c1ccccc1` (stereo not given), the result in assay [1], in assay [6] and in assay [7] was inactive. The values for the AC50 in assay [5], in assay [2] and in assay [4] were 2.87 µM (active), 12.7 µM (active) and 65.7 µM (active), respectively.
Consider `CCCCN(CCCC)SN(C)C(=O)Oc1cccc2c1OC(C)(C)C2`, for which the molecule was classed as inactive in assay [1], in assay [2], in assay [6], in assay [3] and in assay [4]. The concentration at half-maximal activity (AC50) is 4.49 µM (active) in assay [5] and 50 µM (active) in assay [7].
Take `CCNc1nc(Cl)nc(NC(C)(C)C)n1`: the call in assay [1], in assay [5], in assay [7], in assay [3] and in assay [4] was inactive. Further, the AC50 in assay [2] was 28.7 µM (active); in assay [6], 11 µM (active).
